Shown are actives, neighbours in structure and some others; about 19% of the full set was active somewhere.
MCF10A rerep – induces DNA re-replication in MCF 10a normal breast cells; MCF 10A DNA re-replication, Hoechst nuclear intensity, 48 h; Potency, µM (titrated, usually from 46.1 µM), usual class: activators; hit rate 2.9% among 350,000; also: nearly all actives have a fitted effect of over 50% in size
SW480 rerep – inducers of DNA re-replication in SW480 colon cancer cells | Potency, µM (series often up to 46.1 µM), hits mostly activators | AID 624297 | SW480 DNA re-replication, Hoechst DNA content imaging, 48 h | hit rate 1.8% among 340,000; also: nearly all actives have a fitted effect of over 55% in size
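Image-based DNA-content assay: after two days of treatment, nuclei were labelled with the DNA dye Hoechst and imaged, and hits were compounds raising the count of nuclei showing high fluorescence intensity.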
BCR signal inh – inhibitors of chronic active B-cell receptor signaling; ABC-DLBCL IkBa-CBG/CBR reporter, luminescence ratio, 4 h; Potency, µM (titrated, usually from 46.1 µM), hits mostly inhibitors; hit rate 0.05% among 340,000; AID 493014; active = well fitted inhibition curve with a large enough effect in the signal ratio, with a control signal flat, not every such curve was filed as active; inconclusive = small, poorly fitted or top-dose-only effect, or effect the other way, or a change in a side signal; the % refers to the signal ratio
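TMD8 ABC-DLBCL cells carrying doxycycline-inducible green luciferase fused to IkappaBalpha plus unfused red luciferase were exposed to compounds (up to 46 uM) for 4 hrs at 37C. Activity came from the overlap-corrected green/red luminescence ratio.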
DT40 TDP1 CPT – growth inhibition of DT40 Tdp1-/-;hTDP1 cells with camptothecin (screen for TDP1 inhibitors). chicken DT40 Tdp1-/-;hTDP1 cells + 20 nM CPT, ATP luminescence, 48 h. Potency, µM (highest dose often 46.2 µM), actives largely listed as inhibitors. hit rate 12% among 420,000; also: nearly all actives have a fitted effect of over 55% in size
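Cell growth measured by CellTiter-Glo luminescence after a minimum 48 h, 37 C compound exposure with 20 nM CPT in Tdp1-knockout DT40 cells stably expressing hTDP1, seeded 400/well; qHTS titration format.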
IL1B secr inh – blocks inflammasome-driven IL-1 beta release; activity change, % at 57.5 µM; hit rate 4.7% among 360,000; AID 743279; THP-1 LPS/ATP IL-1B secretion, AlphaLISA, 16 h; stronger effect = lower value; in the data active = activity change below about -50%; inconclusive = mostly about -30% to -49%
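THP-1 cells pretreated 1 hr with compounds (up to 57.5 uM final), then stimulated with LPS (250 ng/mL final) plus ATP (1.25 mM final); secreted IL-1B measured by AlphaLISA after 16 hr, decreased signal indicating inhibition.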
TDP1 cell noCPT – qHTS for Inhibitors of human tyrosyl-DNA phosphodiesterase 1 (TDP1): qHTS in cells in absence of CPT. hit rate 15% among 420,000. Potency, µM (series often up to 46.2 µM), usual class: inhibitors. DT40 Tdp1-/- hTDP1 cells, no CPT, ATP luminescence, 48 h. AID 686978, 2013; also: nearly all actives have a fitted effect of over 55% in size
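Chicken DT40 Tdp1-/- cells stably complemented with human TDP1 were seeded at 400 cells/well with DMSO in place of 20 nM camptothecin. After compound pinning, cells grew at least 48 hr at 37 °C; viability read by CellTiter-Glo luminescence.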
Hits are given with their value; n = inactive; u = inconclusive; x = no result given; [ ] = another dose, or the depositor's remark. Unless noted, calls follow the shape of the dose curve; as a rule, active = well fitted curve in the direction sought with a large enough effect; inconclusive = small, poorly fitted or top-dose-only effect, or another doubt; inactive = no such curve, though single readings can be large; an effect the other way counts as inactive or inconclusive.

SMILES	MCF10A rerep	SW480 rerep	BCR signal inh	DT40 TDP1 CPT	IL1B secr inh	TDP1 cell noCPT
CC1(C)CC[C@]2(C(=O)O)CC[C@@]3(C)C(=CCC4[C@@]5(C)CCC(O)C(C)(C)C5CC[C@@]43C)C2C1 (stereo not given in full)	x	x	x	n	x	n
CCN(c1ccccc1)S(=O)(=O)c1ccc(Cl)c(NC(=O)CSc2ncn[nH]2)c1	n	n	n	u	n	u
CCc1cccc(C)c1NC(=O)CCn1c(=O)c2cccn2c2ccccc21	x	x	x	u	x	23.1µM
CC(=O)C(Cc1ccccc1)NC(=O)COc1ccc2c(c1)OCO2 (stereo not given)	n	n	n	n	n	n
COc1ccc(CCN2C(=O)CSC2=Nc2ccc(C(C)C)cc2)cc1OC	16µM	9.2µM	u	15µM	x	9.2µM
COc1ccc(S(=O)(=O)n2c(CCN3CCOCC3)nc3ccccc32)cc1	n	n	u	n	n	20.6µM
COC(=O)[C@H]1C[C@H](OC(=O)Nc2c(C)noc2C)[C@@]2(O)CN(S(=O)(=O)c3ccc(C)cc3)CC2[C@H]1C(=O)OC (stereo not given in full)	x	x	x	n	n	u
Cc1ccc(NC(=O)c2ccc(Cn3cc(Br)cn3)o2)cc1	n	n	u	u	n	21µM
COc1ccc(-c2oc3ncn4nc(-c5ccccc5Cl)nc4c3c2-c2ccc(OC)cc2)cc1	x	x	x	n	x	n
O=C(CCSCc1cccc(Cl)c1)NCCc1ccccc1	n	n	n	n	n	n
COc1ccc(C2(C(=O)N3CCC(n4nc(-c5ccccc5)oc4=O)CC3)CC2)cc1	n	n	n	n	n	n
NC(=O)c1cc2ccncc2c2ccccc12	u	n	u	13µM	u	6.5µM
Cc1ccc(Cl)cc1N1CCN(C(=O)CN(C2CCCCC2)S(C)(=O)=O)CC1	n	n	n	15µM	u	8.2µM
CCN(c1cccc2ccccc12)S(=O)(=O)c1ccc(Cl)nc1	u	n	n	u	-75	u
CCOC(=O)c1cnc2ccc(C)cc2c1Nc1ccc(OCc2ccccc2Cl)cc1	x	x	x	u	x	23µM
COc1ccc(NC(=O)c2ccc(-c3ccccc3)cc2)cc1S(=O)(=O)N1CCOCC1	n	n	n	n	n	n
CCn1c(SCC(=O)c2c(N)n(C3CC3)c(=O)[nH]c2=O)nc2cc(S(N)(=O)=O)ccc21	n	n	n	n	n	n
CC1=C(C(=O)Nc2ccccc2)C(c2cccs2)n2nc(SCc3ccccc3)nc2N1 (stereo not given)	x	x	x	n	x	u
CC(=O)Oc1cc2c(cc1Cl)C(c1cccs1)CC1(CC(C)(C)NC(=S)N1)O2 (stereo not given)	n	n	n	8.2µM	n	16.4µM
ClN=C1C=CC=CC1=NCl	x	x	x	16.4µM	n	u
CN(C)c1cc2c(cc1NC(=O)c1ccccc1Cl)n(C)c(=O)n2C	n	n	u	u	n	u
O=C(CCCl)Nc1cc(SCCO)cc([N+](=O)[O-])c1	n	n	n	u	n	n
O=C(CN1CCN(c2ccccn2)CC1)N1c2ccccc2CCc2ccccc21	n	n	n	u	n	n
O=C(NCc1nc2ccccc2[nH]1)c1cccc(S(=O)(=O)N2CCCCC2)c1	n	n	n	n	n	u
COc1cc(C(=O)Nc2ccc(S(=O)(=O)N3CCCCC3C)cc2)cc(OC)c1OC (stereo not given)	n	n	n	20.6µM	u	u
SMILES	MCF10A rerep	SW480 rerep	BCR signal inh	DT40 TDP1 CPT	IL1B secr inh	TDP1 cell noCPT
COc1cc2nc(N3CCCCC3)nc(NC3CC3)c2cc1OC	x	x	x	13µM	x	16µM
COc1ccc(OC)c(/C=C/c2ccnc3ccccc23)c1	5.2µM	12µM	x	3.7µM	-76	4.6µM
CC1(C(=O)NS(=O)(=O)Cc2cccc(Cl)c2)CCN1C(=O)C1CCCCC1 (stereo not given)	x	x	x	n	n	n
N#Cc1ccsc1NC(=O)CN1CCN(c2ccccn2)CC1	n	n	u	n	n	n
CC(C)(C)C(=O)N(Cc1ccc(Cl)cc1)c1cnccn1	n	n	n	u	n	12µM
CC(C)(C)c1ccc(-c2cc(-c3ccccc3O)[nH]n2)cc1	9.2µM	u	n	u	-99	u
CCOC(=O)c1cnc2c(C)cc(C)cc2c1Nc1ccc(S(=O)(=O)Nc2ncccn2)cc1	n	n	n	n	n	n
CC(C)CCNC1c2ccccc2C(=O)N1Cc1ccccc1 (stereo not given)	n	n	n	n	n	23µM
CCOC(=O)c1cc(-c2ccccc2)n(CCCC(=O)Nc2ccccc2C)c1C	x	x	n	u	x	23µM
C[C@H]1CN(S(=O)C(C)(C)C)[C@H](CCO)/C1=C\CCO (stereo not given in full)	n	n	x	n	n	n
COc1ccc(CCNC(=O)/C=C/c2ccco2)cc1	n	n	n	16.4µM	n	u
CC(C)(C)OC(=O)N1CCC(NC(=O)c2[nH]cnc2C(=O)Nc2cccc(Cl)c2)CC1	n	n	n	u	-58	u
O=C(Nc1cccc(Cl)c1)c1cc(S(=O)(=O)N2CCC3(CC2)OCCO3)ccc1F	x	x	n	u	x	u
O=C(O)c1ccc(/C=N/Nc2nc3ccccc3[nH]2)cc1	n	n	u	n	n	n
O=c1c(-c2cccnc2)nc2ccccc2n1C(c1ccccn1)c1nc2ccccc2[nH]1 (stereo not given)	x	x	x	u	u	n
CCC(C)[C@H]1CN=C(N)N1CCc1cc(C(F)(F)F)cc(C(F)(F)F)c1 (stereo not given in full)	n	n	n	3.26µM	u	4.61µM
COc1ccc(/C=N/NC(=O)c2ccc(Br)cc2)cc1CN1CCOCC1	n	n	n	n	n	n
COC(=O)CSc1cc(C)nc2ccc(OC)cc12	n	n	n	n	n	n
COc1cccc(/C=N/Nc2nc3ccccc3[nH]2)c1O	u	u	u	18µM	-55	23µM
CCOc1nc(Nc2ccc(F)cc2)nc(N2CCN(c3ccc(OC)cc3)CC2)n1	n	n	n	u	n	14.6µM
COc1ccccc1N1CCN(CCCOc2ccc(F)cc2)CC1	u	n	n	u	n	u
O=C(Cc1ccc([N+](=O)[O-])cc1)N1CCN(c2ccc([N+](=O)[O-])cc2)CC1	n	n	n	18µM	n	7.3µM
CCC(c1nc2ccccc2[nH]1)n1c(=O)c(-c2ccccc2)nc2ccccc21 (stereo not given)	x	x	x	u	n	u
O=C(CNC(=O)c1ccc(Br)o1)OCC(=O)c1cccc([N+](=O)[O-])c1	n	n	n	u	n	u

Source: PubChem BioAssay
